Results filed as inconclusive are left out. Calls of active or inactive are those of the source. Calls follow the shape of the dose curve; as a rule, active = well fitted inhibition curve with a large enough effect; inconclusive = small, poorly fitted or top-dose-only effect, or effect the other way; inactive = flat fitted curve, though single readings scatter.
% is scaled to controls: 0 for no effect and ±100 for the full control effect; potency is read from the fitted curve at half-maximal effect.

The target of this experiment is Ubiquitin carboxyl-terminal hydrolase 2 (Homo sapiens) (UniProt O75604). Kind of experiment: Ub-rhodamine 110 based assay for inhibitors Ubiquitin-specific Protease USP2a. Also: nearly all actives have a fitted effect of over 50% in size. The settings on record: USP2a Ub-rhodamine110 cleavage, fluorescence; series mostly up to 38.3 µM; activity change, negative = inhibition: at the top concentration. Summed up: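 Kinetic fluorescence (485/531 nm) read each minute over 7 min after adding Ub-Rhod110 (150 nM final) to USP2a (5 nM final). The enzyme had 30 min RT exposure to compounds beforehand in Tris pH 8.0 buffer with CaCl2, CHAPS and beta-ME.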
Chain of Ubiquitin carboxyl-terminal hydrolase 2 (Homo sapiens) (O75604 whole entry, looked up): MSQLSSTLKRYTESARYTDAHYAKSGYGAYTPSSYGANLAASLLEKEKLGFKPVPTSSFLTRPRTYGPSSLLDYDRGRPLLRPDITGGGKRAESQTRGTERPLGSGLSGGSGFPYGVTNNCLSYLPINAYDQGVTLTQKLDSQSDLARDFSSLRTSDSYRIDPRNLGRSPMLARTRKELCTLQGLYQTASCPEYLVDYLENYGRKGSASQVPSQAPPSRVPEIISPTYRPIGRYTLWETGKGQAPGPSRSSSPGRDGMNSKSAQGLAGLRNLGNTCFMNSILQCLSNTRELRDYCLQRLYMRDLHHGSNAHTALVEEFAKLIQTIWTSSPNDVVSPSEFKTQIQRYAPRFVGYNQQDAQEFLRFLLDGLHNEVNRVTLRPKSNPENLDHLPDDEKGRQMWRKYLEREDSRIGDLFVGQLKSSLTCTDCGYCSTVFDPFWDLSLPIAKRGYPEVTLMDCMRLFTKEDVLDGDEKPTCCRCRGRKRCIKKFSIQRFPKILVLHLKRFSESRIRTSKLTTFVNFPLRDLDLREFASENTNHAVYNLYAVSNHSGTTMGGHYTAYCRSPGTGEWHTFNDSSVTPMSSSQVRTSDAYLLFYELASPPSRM
As to `CC(=O)c1cccc(NC(=O)C(C)OC(=O)c2cc(=O)[nH]c3ccccc23)c1` (centres undefined), the “activity change, negative = inhibition” value was -17% (inactive).
In the case of `COc1cccc(C(=O)NCc2ccc3[nH]c(C)cc3c2)c1`, the “activity change, negative = inhibition” value is -1.49% (inactive).
As to `CCCC(=O)Nc1ccc(N2CCN(C(=O)c3cc4ccccc4o3)CC2)cc1`, the “activity change, negative = inhibition” value was -17.7% (inactive).
Regarding `Cc1ccc(C(C(=O)NC2CCCC2)N2CCc3ccccc32)cc1` (centres undefined), the “activity change, negative = inhibition” value is 6.95% (inactive).
For the compound `CN1CCN(Cc2c(O)ccc3c(=O)c(Oc4ccccc4Cl)c(C(F)(F)F)oc23)CC1`, the “activity change, negative = inhibition” value is 3.93% (inactive).
Same read-out and setting: then `CCC(CO)Nc1nc(CN2CCCCC2)nc2scc(-c3ccccc3)c12` (centres undefined), with -3.55% (inactive); and `COC(=O)c1cc2sc(Cl)cc2n1Cc1nc(-c2ccccc2)oc1C`, with 0.719% (inactive).
Regarding `O=C(COC(=O)c1c2c(nc3ccccc13)/C(=C/c1ccco1)CC2)NC1CCCC1`, the Potency was 3.55 µM (active).
Regarding `CS(=O)(=O)c1nc(-c2ccc(Br)cc2)cc(-c2ccccc2)c1C#N`, the “activity change, negative = inhibition” value was -17.1% (inactive).
Still for that read-out and setting: as for `CC1CCCC(N2CCN(C(=O)c3cccc(F)c3)CC2)C1` (centres undefined), the figure is -6.05% (inactive); as for `CN1CCN(S(=O)(=O)c2ccc(N3CCN(S(=O)(=O)/C=C/c4ccccc4)CC3)nc2)CC1`, 1.29% (inactive).
Still for that read-out and setting: then `Cc1cc(Cl)ccc1NC(=S)NCCCN1CCCC1=O`, with 3.42% (inactive); and `O=C(C[n+]1cccc(C(=O)N/N=C/c2ccc(Br)cc2)c1)c1ccccc1`, with -2.35% (inactive).
For the compound `O=S(=O)(Nc1ccc(O)c(Sc2nc3ccccc3s2)c1)c1cccc2ccccc12`, the Potency was 10 µM (active).
Consider `C=CC[C@H](CC(=O)N[C@H](CO)Cc1ccccc1)C(=O)N[C@H](COC(=O)[C@@H](CC=C)CC(=O)OC(C)(C)C)Cc1c[nH]c2ccccc12`, for which the “activity change, negative = inhibition” value was -11.3% (inactive).
On the same count and under the same terms, as for `CC(=O)O[C@H]1[C@H](O)[C@H](Oc2c(O)c(C)c3c4c2[C@@H](C)CC[C@@H]4[C@@H](C)C[C@H]3C=C(C)C)O[C@@H](C)[C@H]1O`, the figure is -1.57% (inactive).
Take `O=C(Nc1nc(-c2ccco2)c(-c2ccco2)s1)C1CC(=O)N(c2ccc3c(c2)OCCO3)C1` (centres undefined): the Potency is 2.51 µM (active).
On to `CCOC(=O)c1c(NC(C)=O)sc2c1CCCNC2=O`, for which the “activity change, negative = inhibition” value is -1.65% (inactive).
Same read-out and setting: then `CN(C)c1cccc(C(=O)NNC(=O)C23CC4CC(CC(C4)C2)C3)c1`, with 0.556% (inactive).
`Cc1ccccc1C(=O)Nc1ccc2nc3n(c(=O)c2c1)CCC3`: the “activity change, negative = inhibition” value was -6.38% (inactive).
On to `Cc1cccc2c1N(CCCOc1ccc(C(C)(C)C)cc1)C(=O)C2=O`, for which the “activity change, negative = inhibition” value is -18.2% (inactive).
`O=C(c1ccccc1)N1CCN(C2C3CC4CC(C3)CC2C4)CC1` (centres undefined): the “activity change, negative = inhibition” value is -3.77% (inactive).
Regarding `COC(=O)CCC(=O)Nc1sc2c(c1C#N)CCCC2`, the “activity change, negative = inhibition” value is -9.38% (inactive).
For the compound `O=C(/C=N/O)NCc1cccnc1`, the “activity change, negative = inhibition” value was -8.44% (inactive).
For `NS(=O)(=O)c1ccc(N=Nc2c(O)c(C(=O)O)cc3ccccc23)cc1`, the Potency is 5.62 µM (active).
For `O=C(NCCN1C(=O)CSC1=O)C1CC(=O)N(c2ccccc2)C1` (centres undefined), the “activity change, negative = inhibition” value is -2.6% (inactive).
`COc1cccc(/C=N/n2c(SC)nnc2-c2ccccc2)c1O`: the “activity change, negative = inhibition” value was -15.9% (inactive).
Turning to `COc1ccc(C2CC(=O)N3CN(c4ccccc4F)CSC3=C2C#N)cc1OC` (centres undefined), the “activity change, negative = inhibition” value is -18.7% (inactive).
As to `CCOC(=O)c1[nH]c2ccc(OC)cc2c1NC(=O)CCN1CCC(C)CC1`, the “activity change, negative = inhibition” value is -3.42% (inactive).
On to `Cc1c2c(=O)n(-c3nc4ccccc4s3)nc-2cc(O)n1Cc1ccccc1`, for which the Potency was 6.31 µM (active).
For `FC(F)Sc1ccc(NC(=S)NC2CCCCC2)cc1`, the “activity change, negative = inhibition” value was -3% (inactive).
For `C=CC[C@H](CC(=O)OC(C)(C)C)C(=O)OC[C@@H]1CCCN1C(=O)[C@H](CC=C)CC(=O)N[C@H](CO)Cc1ccccc1`, the “activity change, negative = inhibition” value is 0.806% (inactive).
Turning to `Cc1ccc(NC(=O)Cn2nc(C)c3ccccc3c2=O)cc1F`, the “activity change, negative = inhibition” value is -5.77% (inactive).
`O=C(NC1CCCCC1)C(c1ccco1)N(Cc1ccco1)C(=O)c1ccco1` (centres undefined): the “activity change, negative = inhibition” value is -21.9% (inactive).
`CNc1sc(C(=O)c2ccc(F)cc2)c(N)c1-c1nc2ccccc2s1`: the “activity change, negative = inhibition” value was -5.39% (inactive).
Take `C#CCOCCOCCOCCNc1nc(N2CCN(C(=O)CCCCCCCCCCNC(=O)Cn3cc(C[C@@H](C)O)nn3)CC2)nc(N2CCN(C(=O)CCCCCCCCCCNC(=O)[C@@H]([C@H](C)CC)n3cc(CCCCCN)nn3)CC2)n1`: the “activity change, negative = inhibition” value is -28.3% (inactive).
Regarding `CC(C)(C)c1cc(Br)ccc1OCC(=O)Nc1ncn[nH]1`, the “activity change, negative = inhibition” value is -0.347% (inactive).
On the same count and under the same terms, then `Cc1cccc(NC(=O)NCc2ccc3c(c2)cc(C)n3C)c1`, with -10.8% (inactive).
For `CC(=O)C1=C(O)C(=O)N(c2nnn(C)n2)C1c1cccs1` (centres undefined), the “activity change, negative = inhibition” value was -10.9% (inactive).
